The text below walks through data of PubChem BioAssay (NCATS).

Values joined by “and” are separate entries in the source; they are usually repeats but may differ in a detail not shown here. Identical values can stand only once.

A short description of the test: qHTS profiling of the MIPE4 collection as inhibitors of Plasmodium falciparum (3D7) proliferation (AID 743344).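 Also: scaled between DMSO vehicle wells and 0.29 µM artemisinin as full inhibition.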 The note with it: P. falciparum 3D7 in erythrocytes, SYBR Green DNA fluorescence, 72 h; at 28.5 µM unless noted. The method, boiled down:
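Erythrocytes infected with P. falciparum (0.3% parasitemia, 2.5% hematocrit) incubated with compounds 72 h at 37 C, 5% CO2. Lysis with saponin/Triton buffer containing SYBR Green I, overnight at room temperature in the dark; DNA fluorescence (485/535 nm) normalised to 0.29 uM artemisinin and DMSO.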
The compound `N#CC(=C(O)c1ccc(Cl)cc1Cl)c1nc2cc(Cl)ccc2c(=O)[nH]1` displayed a parasite growth, % of DMSO control of 36.6%.

The compound `CN(C)CCN1C(=O)c2cccc3cc(N)cc(c23)C1=O` had a parasite growth, % of DMSO control of 18.3%.

`Nc1nc2c(c(=O)[nH]1)N(C=O)[C@H](CNc1ccc(C(=O)N[C@@H](CCC(=O)O)C(=O)O)cc1)CN2` had a parasite growth, % of DMSO control of 106%.

`O=C(O)c1ccc(Nc2ncc3c(n2)-c2ccc(Cl)cc2C(c2c(F)cccc2F)=NC3)cc1` yielded a parasite growth, % of DMSO control of 56.9%.

Compound `CCOC(=O)C=C[C@H](C[C@@H]1CCNC1=O)NC(=O)[C@@H](CC(=O)[C@@H](NC(=O)c1cc(C)on1)C(C)C)Cc1ccc(F)cc1` yielded a parasite growth, % of DMSO control of 22%.

On to `CC(=O)N[C@@H]1[C@H](O[C@@H]2c3ccc(c(Cl)c3)Oc3cc4cc(c3O[C@H]3O[C@H](CO)[C@@H](O)[C@H](O)[C@H]3NC(=O)CCCCCCCC(C)C)Oc3ccc(cc3Cl)C[C@H]3NC(=O)[C@H](N)c5ccc(O)c(c5)Oc5cc(O)cc(c5)[C@H](NC3=O)C(=O)N[C@H]4C(=O)N[C@H]3C(=O)N[C@@H]2C(=O)N[C@@H](C(=O)O)c2cc(O)cc(O[C@H]4O[C@H](CO)[C@@H](O)[C@H](O)[C@H]4O)c2-c2cc3ccc2O)O[C@H](CO)[C@@H](O)[C@@H]1O`, for which the parasite growth, % of DMSO control was 395%.

In the case of `N#Cc1c(NC(=O)c2cccc3ccccc23)sc2c1CCCC2`, the parasite growth, % of DMSO control was determined as 69.2%.

In turn, `COc1cccc2c1C(=O)c1c(O)c3c(c(O)c1C2=O)C[C@@](O)(C(=O)CO)C[C@@H]3O[C@H]1C[C@H](N)[C@H](OC2CCCCO2)[C@H](C)O1` (some centres not stated) registered a parasite growth, % of DMSO control of 5.43%.

Consider `CCOC(=O)N1CCN([N+]([O-])=NOc2ccc([N+](=O)[O-])cc2C#N)CC1`, for which the parasite growth, % of DMSO control amounted to 10.5%.

For the compound `CC(=O)NC(CS)C(=O)O` (configuration not stated), the parasite growth, % of DMSO control amounted to 101%.

`O=C1NC(=O)[C@@H](c2cn3c4c(cccc24)CCC3)[C@H]1c1c[nH]c2ccccc12` came in with a parasite growth, % of DMSO control of 54.8%.

Turning to `CC[C@H]1OC(=O)[C@H](C)[C@@H](O[C@H]2C[C@@](C)(OC)[C@@H](O)[C@H](C)O2)[C@H](C)[C@@H](O[C@@H]2O[C@@H](C)C[C@H](N(C)C)[C@@H]2O)[C@](C)(O)C[C@@H](C)C(=O)[C@H](C)[C@@H](O)[C@]1(C)O`, the parasite growth, % of DMSO control came out at 60.1%.

As for `CN1CCCN(C(=O)c2cccc(-c3ccc(C=C4C(=O)Nc5ccc(Cl)cc54)o3)c2)CC1`, the parasite growth, % of DMSO control is 3.74%.

On to `O=[N+]([O-])c1cn2c(n1)OC[C@@H](OCc1ccc(OC(F)(F)F)cc1)C2`, for which the parasite growth, % of DMSO control is 94.2% and 79.4%.

`CNC(=O)c1ccc(Nc2cc(Nc3ccccc3S(=O)(=O)C(C)C)c3cc[nH]c3n2)nc1` displayed a parasite growth, % of DMSO control of 4.82%.

In the case of `C[C@@H](Cc1cc2c(c(C(N)=O)c1)N(CCCO)CC2)NCCOc1ccccc1OCC(F)(F)F`, the parasite growth, % of DMSO control was found to be 48.1%.

Consider `CCN(C(=O)c1c(O)c2c(Cl)cccc2n(C)c1=O)c1ccccc1`, for which the parasite growth, % of DMSO control was found to be 94.2%.

The compound `C[C@@H]1[C@H](C)CC[C@]2(C(=O)O)CC[C@]3(C)C(=CC[C@@H]4[C@@]5(C)C[C@@H](O)[C@H](O)[C@@](C)(CO)[C@H]5CC[C@]43C)[C@@H]12` yielded a parasite growth, % of DMSO control of 68.7%.

With `C=CCNC1=C2C[C@@H](C)C[C@H](OC)[C@@H](O)[C@@H](C)C=C(C)[C@H](OC(N)=O)[C@@H](OC)C=CC=C(C)C(=O)NC(=CC1=O)C2=O`, the parasite growth, % of DMSO control stood at 5.05%.

The compound `C[C@H](O)[C@@H]1C(=O)N2C(C(=O)O)=C(S[C@@H]3CN[C@H](CNS(N)(=O)=O)C3)[C@@H](C)[C@@H]12` showed a parasite growth, % of DMSO control of 107%.

In the case of `Cc1coc2c1C(=O)C(=O)c1c-2ccc2c(C)cccc12`, the parasite growth, % of DMSO control amounted to 8.32%.

Turning to `Nc1nc(N)c2nc(-c3cccc(O)c3)c(-c3cccc(O)c3)nc2n1`, the parasite growth, % of DMSO control was determined as 15.5%.

For the compound `CC(C)Oc1ccc(C(=O)N[C@H](CNC(=O)CN(C)C)Cc2ccc(-c3cn4cccc([C@H](C)O)c4n3)cc2)cc1Cl`, the parasite growth, % of DMSO control stood at 5.62%.

With `O=C(Nc1cccc(Nc2ncc(Br)c(NCCc3cnc[nH]3)n2)c1)N1CCCC1`, the parasite growth, % of DMSO control stood at 7.42%.

Regarding `CCCCOc1ccc(C(=O)Nc2ccc(F)cc2F)cc1`, the parasite growth, % of DMSO control stood at 108%.

`CCN(CC)Cc1ccc2cc(COC(=O)Nc3ccc(C(=O)NO)cc3)ccc2c1`: the parasite growth, % of DMSO control worked out at 4.38%.

`CN(C)c1ccc(C(=O)NCCCCCCC(=O)NO)cc1` came in with a parasite growth, % of DMSO control of 5.09%.

Regarding `O=S(=O)(O)CCSSCCS(=O)(=O)O`, the parasite growth, % of DMSO control was 79.5%.

Turning to `C=CC(=O)Nc1ccc2ncnc(Nc3ccc(OCc4cccc(F)c4)c(Cl)c3)c2c1`, the parasite growth, % of DMSO control came out at 6.97%.

`CC(=O)O[C@H]1C[C@@H]2CC[C@H]3[C@H]4C[C@H]([N+]5(C)CCCCC5)[C@@H](OC(C)=O)[C@@]4(C)CC[C@@H]3[C@@]2(C)C[C@H]1N1CCCCC1` had a parasite growth, % of DMSO control of 40.5%.

Compound `CN(C)CC[C@H](c1ccc(Cl)cc1)c1ccccn1` gave a parasite growth, % of DMSO control of 94.7%.

Consider `CN(CC(=O)N(Cc1ccc(C2CCCCC2)cc1)c1ccc(C(=O)O)c(O)c1)S(=O)(=O)c1c(F)c(F)c(F)c(F)c1F`, for which the parasite growth, % of DMSO control was 51%.

As to `C=CC(=O)Nc1cccc(Nc2nc(NC3CCC(N(C)C)CC3)nc3c2ncn3C(C)C)c1` (configuration not stated), the parasite growth, % of DMSO control was determined as 10.5%.

As to `OCCNC1CCCc2c1[nH]c1ccc(-c3ccccc3)cc21` (configuration not stated), the parasite growth, % of DMSO control was determined as 7.39%.

In the case of `Cc1cncc2cccc(S(=O)(=O)N3CCCN(C(=O)CN)C[C@@H]3C)c12`, the parasite growth, % of DMSO control came out at 85.8%.

Regarding `CCCc1nc(C(C)(C)O)c(C(=O)O)n1Cc1ccc(-c2ccccc2-c2nn[nH]n2)cc1`, the parasite growth, % of DMSO control stood at 87.7%.

Compound `COc1ccc(Nc2nccc(NCCO)n2)cc1` showed a parasite growth, % of DMSO control of 67.2%.
